The structures appear in SMILES notation. The source made the active and inactive calls.

The nature of test [1]: optical density shifts of acrAB sulA E. coli – strain DRC41, OD650, 48 h, E. coli filamentation inducer project, primary screen (AID 1152).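 Note: E. coli MC1000 strain DRC41 lacking acrAB efflux pump and sulA.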 Particulars: higher = more signal, called active from +8 up or from −8 down.
Test [2] in a line: probe aLefty1 binding on compound microarray – biochemical, small-molecule microarray, 635/667 nm fluorescence, primary screen (AID 1153).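 Note: score merges spot fluorescence with signal-to-noise ratio from the scanned slide images.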 Particulars: higher = more signal.
The nature of test [3]: plasmodial surface anion channel blockers, osmotic lysis – cell-based, P. falciparum Indochina, OD700, 1 h, primary screen (AID 1154). The settings on record: P. falciparum Indochina infected RBC osmotic lysis, higher = more signal, called active from +8 up or from −8 down.
The nature of test [4]: plasmodial surface anion channel blockers, osmotic lysis – cell-based, P. falciparum Indochina, OD700, 2 h, primary screen (AID 1155).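 Note: lysis reports solute entry through the parasite surface anion channel PSAC.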 The settings on record: P. falciparum Indochina infected erythrocytes, higher = more signal, called active from +8 up or from −8 down.
Test [5] in a line: changes in parasitized red cell lysis, either direction – P. falciparum Indochina, OD700, 3 h, PSAC antagonist project, primary screen (AID 1156). The settings on record: P. falciparum-infected erythrocytes, osmotic lysis, higher = more signal, called active from +8 up or from −8 down.
Test [6] in a line: plasmodial surface anion channel blockers, osmotic lysis – cell-based, P. falciparum Indochina, OD700, 18 h, primary screen (AID 1157). The settings on record: P. falciparum Indochina infected erythrocytes, osmotic lysis OD700, 18 h; higher = more signal, called active from +8 up or from −8 down.
Test [7] in a line: S6 kinase pathway phospho-S6 level changes – cell-based, A549, cytoblot, luminescence, serum-stimulated, primary screen (AID 1158).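 Note: serum-stimulated A549 lung adenocarcinoma cells; signal is phosphorylated S6 detected by cytoblot immunostaining with HRP secondary.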 Particulars: 5 h, higher = more signal.
For test [8], the target named is NADPH oxidase 2 (Homo sapiens) (UniProt P04839). Kind of test: compounds shifting NOX2 Amplex Red fluorescence – cell-based, HEK293-NOX2, PMA-stimulated, NOX inhibitor project, primary screen (AID 1159). Note: test concentration not given here. The settings on record: 45 min, higher = more signal, called active from +8 up or from −8 down.
The target in test [9] is NADPH oxidase 4 (Homo sapiens) (UniProt Q9NPH5). Kind of test: compounds shifting NOX4 Amplex Red fluorescence – cell-based, HEK293-NOX4, tetracycline-induced, NOX inhibitor project, primary screen (AID 1160). The settings on record: HEK293-NOX4, Amplex Red H2O2 fluorescence, 45 min; higher = more signal, called active from +8 up or from −8 down.
Test [10] addresses NADPH oxidase 5 (Homo sapiens) (UniProt Q96PH1). Kind of test: compounds shifting NOX5 Amplex Red fluorescence – cell-based, HEK293-NOX5, NOX inhibitor project, primary screen (AID 1161). Particulars: HEK293-NOX5, ionomycin, 45 min, higher = more signal.
A short description of test [11]: compound effects on lung adenocarcinoma cell viability – A549, calcein-AM fluorescence, 48 h, basal, profiling panel (AID 1162). Note: test concentration not given here. Particulars: higher = more signal.
Test [12] can be described thus: compound effects on differentiated 3T3-L1 adipocyte viability – cell-based, 3T3-L1 adipocytes, calcein-AM fluorescence, 48 h, basal, profiling panel (AID 1163). Note: test concentration not given here. The settings on record: 3T3-L1 adipocytes viability, higher = more signal.
Test [13] in a line: compound effects on hepatocellular carcinoma cell viability – HepG2, calcein-AM fluorescence, 48 h, basal, profiling panel (AID 1164). Note: test concentration not given here. Particulars: higher = more signal.
The nature of test [14]: compound effects on multiple myeloma cell viability – MM1S, calcein-AM fluorescence, 48 h, basal, profiling panel (AID 1165).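 Note: viability of MM1S multiple myeloma cells under basal unstimulated conditions; test concentration not given here.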 The settings on record: higher = more signal.
Test [15] is described as follows: calcein-AM signal in unstimulated myeloma cells – cell-based, calcein-AM fluorescence, 48 h, PK04 Diversity Set, profiling panel (AID 1166).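 Note: cells grown under basal conditions without added stimulus; test concentration not given here.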 The settings on record: RPMI8226 myeloma viability, higher = more signal.
Test [16] is described as follows: JC-1 mitochondrial signal, unstimulated HepG2 cells – cell-based, JC-1 fluorescence, 24 h, 100 nL compound, profiling panel (AID 1167). Note: test concentration not given here. The settings on record: HepG2 mitochondrial potential, higher = more signal.
A short description of test [17]: JC-1 mitochondrial signal, unstimulated adipocytes – cell-based, JC-1 fluorescence, 3T3-L1 adipocytes, 24 h, 100 nL compound, profiling panel (AID 1168). Note: test concentration not given here. Particulars: JC-1 mitochondrial fluorescence, higher = more signal, called active from +8 up or from −8 down.
A short description of test [18]: JC-1 mitochondrial signal, unstimulated myeloma cells – cell-based, JC-1 fluorescence, RPMI8226, 24 h, 100 nL compound, profiling panel (AID 1169). Note: test concentration not given here. Particulars: JC-1 mitochondrial potential fluorescence, higher = more signal.
Test [19] can be described thus: JC-1 mitochondrial signal, unstimulated MM1S myeloma – cell-based, JC-1 fluorescence, 24 h, 100 nL compound, profiling panel (AID 1170). Note: test concentration not given here. Particulars: MM1S mitochondrial potential, higher = more signal.
Test [20] can be described thus: resazurin metabolic signal in A549 cells – cell-based, resazurin fluorescence, 24 h, PK04 Diversity Set, profiling panel (AID 1171). Note: test concentration not given here. Particulars: A549 viability, higher = more signal, called active from +8 up or from −8 down. A general note: The colour change of resazurin is a common sign of viable cells or microbes.

Chain of NADPH oxidase 2 (Homo sapiens) (P04839 whole entry, looked up): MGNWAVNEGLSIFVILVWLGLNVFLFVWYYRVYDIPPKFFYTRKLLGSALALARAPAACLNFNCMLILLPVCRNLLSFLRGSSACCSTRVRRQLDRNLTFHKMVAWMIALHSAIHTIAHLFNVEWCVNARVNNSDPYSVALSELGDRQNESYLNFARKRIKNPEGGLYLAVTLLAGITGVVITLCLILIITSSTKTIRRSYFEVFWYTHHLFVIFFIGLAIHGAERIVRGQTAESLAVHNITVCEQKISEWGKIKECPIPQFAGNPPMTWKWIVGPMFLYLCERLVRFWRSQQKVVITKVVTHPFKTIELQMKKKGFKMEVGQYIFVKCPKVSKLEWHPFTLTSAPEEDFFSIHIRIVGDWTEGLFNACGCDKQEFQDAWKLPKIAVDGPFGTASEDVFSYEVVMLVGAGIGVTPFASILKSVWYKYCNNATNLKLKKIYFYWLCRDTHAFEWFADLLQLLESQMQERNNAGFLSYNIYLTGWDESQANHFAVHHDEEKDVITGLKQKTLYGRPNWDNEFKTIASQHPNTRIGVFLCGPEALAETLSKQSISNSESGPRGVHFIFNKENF
Chain of NADPH oxidase 4 (Homo sapiens) (Q9NPH5 whole entry, looked up): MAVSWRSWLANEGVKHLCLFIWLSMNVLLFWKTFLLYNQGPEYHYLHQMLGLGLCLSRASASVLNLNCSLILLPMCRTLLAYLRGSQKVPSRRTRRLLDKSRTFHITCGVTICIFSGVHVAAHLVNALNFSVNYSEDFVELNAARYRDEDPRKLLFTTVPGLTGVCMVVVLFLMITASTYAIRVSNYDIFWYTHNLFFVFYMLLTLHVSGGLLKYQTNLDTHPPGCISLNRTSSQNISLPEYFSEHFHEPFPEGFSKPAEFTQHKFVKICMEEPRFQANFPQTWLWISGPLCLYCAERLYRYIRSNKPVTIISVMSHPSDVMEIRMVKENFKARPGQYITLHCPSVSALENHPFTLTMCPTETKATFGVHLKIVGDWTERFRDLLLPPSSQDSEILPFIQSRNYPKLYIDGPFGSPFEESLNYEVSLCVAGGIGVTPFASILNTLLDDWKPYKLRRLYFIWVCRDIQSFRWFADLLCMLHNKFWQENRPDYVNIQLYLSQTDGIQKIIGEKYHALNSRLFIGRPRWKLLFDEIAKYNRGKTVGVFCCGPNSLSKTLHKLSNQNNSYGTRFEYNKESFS
Chain of NADPH oxidase 5 (Homo sapiens) (Q96PH1 whole entry, looked up): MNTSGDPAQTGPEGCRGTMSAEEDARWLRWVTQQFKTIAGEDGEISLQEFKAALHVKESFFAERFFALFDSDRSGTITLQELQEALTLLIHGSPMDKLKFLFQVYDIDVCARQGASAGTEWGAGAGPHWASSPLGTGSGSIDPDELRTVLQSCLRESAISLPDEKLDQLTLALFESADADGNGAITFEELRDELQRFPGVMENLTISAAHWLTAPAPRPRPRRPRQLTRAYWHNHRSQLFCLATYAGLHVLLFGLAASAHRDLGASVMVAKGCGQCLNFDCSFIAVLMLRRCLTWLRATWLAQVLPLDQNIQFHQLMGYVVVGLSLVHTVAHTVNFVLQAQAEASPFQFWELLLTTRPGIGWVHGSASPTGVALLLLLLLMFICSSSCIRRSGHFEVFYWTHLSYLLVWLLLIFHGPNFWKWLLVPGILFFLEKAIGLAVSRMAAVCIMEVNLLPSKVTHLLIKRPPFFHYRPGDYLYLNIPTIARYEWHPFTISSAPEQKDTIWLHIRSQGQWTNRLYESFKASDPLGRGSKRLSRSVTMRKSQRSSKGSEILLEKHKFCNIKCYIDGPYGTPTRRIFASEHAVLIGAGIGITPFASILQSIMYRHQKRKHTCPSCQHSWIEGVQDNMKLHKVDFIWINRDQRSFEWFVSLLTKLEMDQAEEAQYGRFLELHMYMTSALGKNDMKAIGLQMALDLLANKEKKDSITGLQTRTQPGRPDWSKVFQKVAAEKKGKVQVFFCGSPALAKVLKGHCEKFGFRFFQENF

With `COC(=O)C1(CC(C)C)C=C2C(=C(C(C)C)C(=O)C2C)CN1` (stereo not given), the z-score was -1.85 (inactive) in test [1]; 1.06 (inactive) in [3]; -0.385 (inactive) in test [4]; 1.07 (inactive) in test [5]; 0.274 (inactive) in test [6]; -0.38 in [7]. Besides, the z-score in test [8] was 0.377 (inactive); in test [9], -1.05 (inactive); in [10], -2.44; in test [11] it was -1.49; in [12], -0.404; in test [13], -1.43. Also, the z-score in [14] is 0.0112; in [15], -1.31; in test [16], -1.31; in test [17] it was -1.46 (inactive); in [18] it was 0.105; in test [19], -0.919. Besides, in test [20], the z-score is -0.697 (inactive). Further, in [2], the composite z-score worked out at 0.302.

Regarding `CCOC(=O)C1=CCC(c2cc3ccccc3[nH]2)N(S(=O)(=O)c2ccccc2[N+](=O)[O-])C1` (stereo not given), the z-score in [1] was -0.485 (inactive); in [3] it was 4.73 (inactive); in [4], 0.822 (inactive); in test [5] it was -0.217 (inactive); in test [6], 0.631 (inactive); in test [7], -0.146. Also, the z-score in [8] was 0.269 (inactive); in [9], -0.546 (inactive); in test [10] it was 0.731; in test [11], 0.0857; in [12] it was -0.913; in test [13], 0.527. Moreover, the z-score in test [14] is 0.277; in test [15], -0.467; in test [16], 1.17; in test [17], -0.433 (inactive); in test [18], -0.366; in test [19], -1.61. For the same compound, the z-score in test [20] was -0.869 (inactive). In [2], this compound yielded a composite z-score of -0.391.

As for `CC(C)C[C@H]1NC(=O)[C@@]23C(=O)N[C@@H](Cc4ccccc4)C2[C@H](C)[C@@]2(C)O[C@H]2C3/C=C/C/C=C\CNC(=O)[C@@H]2CCCN2C1=O` (stereo not given in full), the z-score in test [1] is -1.09 (inactive); in [3], 0.0869 (inactive); in test [4], -0.26 (inactive); in test [5] it was -0.875 (inactive); in test [6], -0.234 (inactive); in test [7], 0.0247. In addition, the z-score was 0.708 (inactive) in test [8]; 1.29 (inactive) in test [9]; 0.968 in test [10]; 0.0246 in [11]; -0.0768 in test [12]; -0.54 in [13]. The z-score in test [14] was -1.41; in test [15] it was -0.531; in test [16], -0.831; in test [17] it was 0.244 (inactive); in test [18], 0.868; in [19], -0.391. In test [20], the z-score is -0.659 (inactive). Moreover, the composite z-score in test [2] is -0.0544.

As to `O=C1OCCC/C=C\[C@H]2OC34C=CCN(Cc5ccccc5)C(=O)[C@H]3N(CCCCCO)C(=O)[C@@H]4C12` (stereo not given in full), the z-score was 0.435 (inactive) in test [1]; -0.457 (inactive) in test [3]; -0.172 (inactive) in test [4]; -0.123 (inactive) in [5]; -0.354 (inactive) in test [6]; -0.412 in [7]. Further, the z-score in test [8] was 1.17 (inactive); in test [9], 0.487 (inactive); in [10], 1.76; in [11] it was 0.379; in [12], 0.65; in test [13], 0.414. Further, the z-score in test [14] was 1.03; in [15], -0.42; in [16], -0.0205; in test [17], -0.0419 (inactive); in test [18] it was 0.803; in [19] it was -0.322. The z-score in test [20] was 1.37 (inactive). The composite z-score in [2] is -0.094.

In the case of `CN1C(=O)C2C(C1=O)C1C=C(c3ccc(CO)cc3)C2C(c2cccs2)N1C` (stereo not given), the z-score in [1] was 0.894 (inactive); in [3] it was 3.57 (inactive); in [4] it was 1.29 (inactive); in test [5], 1.43 (inactive); in test [6], 0.699 (inactive); in test [7], -0.105. Besides, the z-score was 0.158 (inactive) in test [8]; -1.96 (inactive) in test [9]; -0.45 in [10]; -0.0148 in [11]; 0.338 in [12]; 0.186 in test [13]. Further, the z-score in [14] is -0.88; in test [15], -0.996; in test [16], 0.398; in [17] it was -0.42 (inactive); in test [18], -0.492; in [19], 0.172. In addition, the z-score in test [20] was -0.173 (inactive). Also, the composite z-score in test [2] is 0.186.

For the compound `C=CC[C@@]1(C(=O)O)N=C(c2ccc(OCCCO)cc2)O[C@@H]1c1ccccc1CN=[N+]=[N-]`, the z-score in test [1] was 0.578 (inactive); in test [3], 25.8 (active); in [4], 16.5 (active); in [5], 1.15 (inactive); in test [6], 1.71 (inactive); in test [7], 0.842. For the same compound, the z-score was -0.235 (inactive) in test [8]; 1.24 (inactive) in test [9]; 0.186 in test [10]; -0.473 in test [11]; 0.891 in test [12]; 0.545 in [13]. Moreover, the z-score in test [14] is 0.15; in test [15], 0.0466; in test [16], 0.171; in [17], -0.164 (inactive); in test [18], -0.973; in test [19], -1.54. In addition, the z-score in test [20] is 0.611 (inactive). In [2], this compound returned a composite z-score of -0.335.

In the case of `C/C=C/CN(C(=O)C#Cc1ccccc1)[C@H](CO[Si](C)(C)C(C)(C)C)c1ccccc1`, the z-score in test [1] is 2.64 (inactive); in test [3], 0.567 (inactive); in test [4], -0.912 (inactive); in test [5], -0.509 (inactive); in test [6] it was -1.83 (inactive); in test [7], 1.52. Also, the z-score was 0.405 (inactive) in test [8]; 0.123 (inactive) in [9]; -0.373 in test [10]; -0.21 in test [11]; 1.45 in [12]; -0.488 in [13]. Also, the z-score is -2.38 in test [14]; -3.4 in test [15]; 2.31 in [16]; 1.37 (inactive) in [17]; -0.522 in [18]; -0.0851 in test [19]. Moreover, the z-score in test [20] was 0.365 (inactive). In test [2], this compound showed a composite z-score of -0.324.

In the case of `CC(C)CNC(=O)[C@@H]1c2ccccc2C(=O)N(Cc2ccccc2)[C@H]1c1ccc(CO)cc1`, the z-score in test [1] is -0.603 (inactive); in test [3], 1.49 (inactive); in [4], 0.294 (inactive); in test [5], 2.44 (inactive); in test [6], 0.769 (inactive); in test [7], -0.316. In addition, the z-score was -0.638 (inactive) in test [8]; -1.24 (inactive) in test [9]; -3.17 in test [10]; -0.412 in [11]; 0.175 in test [12]; -0.345 in test [13]. The z-score is 0.0234 in test [14]; 0.65 in test [15]; 0.508 in test [16]; -0.526 (inactive) in [17]; 0.146 in test [18]; -0.139 in [19]. Besides, in test [20], the z-score was 0.678 (inactive). Moreover, in [2], the composite z-score is -0.106.

The values above are taken from PubChem BioAssay.
